# Source: PubChem BioAssay (NCATS)
# Inconclusive results are not listed. Where a call stands in place of a potency, no number is given. The source made the active and inactive calls. Calls follow the shape of the dose curve; as a rule, active = well fitted curve in the direction sought with a large enough effect; inconclusive = small, poorly fitted or top-dose-only effect, or another doubt; inactive = no such curve, though single readings can be large; an effect the other way counts as inactive or inconclusive.
# Key:
# [1] = biological target: Aldehyde dehydrogenase, mitochondrial (Homo sapiens) (UniProt P05091); experiment: qHTS for Inhibitors of the Aldehyde Dehydrogenase Family (ALDH2) Primary screen (AID 2061308); also: nearly all actives have a fitted effect of over 55% in size
# [2] = biological target: Retinaldehyde dehydrogenase 3 (Homo sapiens) (UniProt P47895); experiment: qHTS for Inhibitors of the Aldehyde Dehydrogenase Family (ALDH1A3) Primary screen (AID 2061315)
SMILES,Potency [1],Potency [2]
O=C(Nc1ccc(S(=O)(=O)Nc2nccs2)cc1)c1cccnc1,inactive,inactive
CC(C)CC(=O)O[C@@H]1OC=C(CO[C@@H]2O[C@H](CO[C@@H]3O[C@H](CO)[C@@H](O)[C@H](O)[C@H]3O)[C@@H](O)[C@H](O)[C@H]2O)[C@H]2C[C@H](O)[C@@H](CO)[C@@H]12,inactive,inactive
CCOC(=O)c1cccc(NS(=O)(=O)c2ccc(NC(=O)Cc3ccc(Cl)c(Cl)c3)cc2)c1,inactive,inactive
O=C(Nc1ccc(Cl)nc1)Nc1nnc(-c2ccncc2)s1,inactive,inactive
Cc1nnc(-c2cnn(C)c2N)n1CCCc1ccccc1,inactive,inactive
COC(=O)c1ccc(O)c2ncc(NC3CCNCC3)cc12,inactive,inactive
O=C1CCCC2=C1C(c1ccccc1Br)N=C(Nc1nc3ccccc3o1)N2 (stereo not given),inactive,inactive
O=[S+]([O-])(NC[C@H]1CCC[C@H](CN[S+](=O)([O-])c2c(F)cccc2F)C1)c1ccc2c(c1)OCCO2,inactive,inactive
COc1ccc(C2=Nn3c(nnc3-c3ccccc3OC)SC2)cc1O[C@H]1CCOC1,inactive,inactive
CC(C)=CCC[C@](C)(O[C@@H]1O[C@H](CO[C@@H]2O[C@@H](CO)[C@H](O)[C@H]2O)[C@@H](O)[C@H](O)[C@H]1O)[C@H]1CC[C@]2(C)[C@@H]1[C@H](O)C[C@@H]1[C@@]3(C)CC[C@H](O[C@@H]4O[C@H](CO)[C@@H](O)[C@H](O)[C@H]4O[C@@H]4O[C@H](CO)[C@@H](O)[C@H](O)[C@H]4O)C(C)(C)[C@@H]3CC[C@]12C,inactive,inactive
